Rows were chosen to be rich in hits. Some 0.52% of all compounds tested hit in one or more screens of this group.
USP2a block: USP2a (human) protease inhibition | USP2 core, Ub-CHOP2 coupled fluorogenic reporter, 485/531 | Potency, µM (doses to about 38.3 µM), actives largely listed as inhibitors | 330,000 compounds, 0.01% hits | AID 463254
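Deubiquitinase activity read as fluorescence (485/531 nm) after Ub-CHOP2 cleavage activates the enterokinase reporter on its substrate; USP2 core 10nM, Ub-CHOP2 and substrate 25nM each, 30min compound preincubation then 60min RT; data normalized to NEM, curves fitted.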
RGS4 inhibitor: human RGS4 inhibition | Transcreener GDP fluorescence polarization, RGS4-accelerated GTP hydrolysis | Potency, µM (series often up to 114 µM), hits mostly inhibitors | 390,000 compounds, 0.039% hits; further: nearly all actives have a fitted effect of over 75% in size
Target sequence (P49798 whole entry, looked up): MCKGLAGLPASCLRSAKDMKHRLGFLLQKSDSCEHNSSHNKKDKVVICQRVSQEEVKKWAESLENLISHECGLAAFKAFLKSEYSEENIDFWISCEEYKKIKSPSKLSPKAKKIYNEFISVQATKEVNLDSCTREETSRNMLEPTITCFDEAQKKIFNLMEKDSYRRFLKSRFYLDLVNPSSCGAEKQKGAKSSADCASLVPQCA
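MLSMR compounds (23 nl, pin-transferred) preincubated 10 min at room temperature with a 500nM (2x) first reagent, then RGS4 at 900nM (2x) plus Transcreener GDP mix added; fluorescence polarization (620/688 nm) read before and after 90 min at 30 °C.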
GCN5L2 inh-1: inhibitors of human GCN5L2 histone acetyltransferase. 390,000 compounds, 0.21% hits. Potency, µM (doses to about 58.9 µM), hits mostly inhibitors. AID 504327. Q92830. GCN5L2 HAT assay, ThioGlo1 CoA-SH fluorescence
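ThioGlo1-coupled HAT assay: 20nM GCN5L2, 70uM acetyl-CoA, 75uM H3(1-25) peptide, pH 7.5. Fluorescence read at 340/540nm at start and after 20 min at room temperature.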
uPA surface inh: inhibitors of cell surface uPA generation | cell surface uPA generation assay, qHTS | 330,000 compounds, 0.31% hits | Potency, µM (top dose mostly 38.3 µM), actives largely listed as inhibitors; active means well fitted inhibition curve with a large enough effect; inconclusive means small, poorly fitted or top-dose-only effect; inactive means no such curve, though single readings can be large or run the other way; tested in mouse RAW 264.7 cells; further: nearly all actives have a fitted effect of over 55% in size
Eya2 inh: Eya2 (human) phosphatase inhibition | recombinant Eya2, OMFP fluorescence dephosphorylation (OMFP is methylfluorescein phosphate) | O00167 | AID 488837 | Potency, µM (titrated, usually from 76.9 µM), usual class: inhibitors | 330,000 compounds, 0.006% hits
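Eya2 (0.2 uM) preincubated 10 min at ambient with compound, then OMFP substrate added at 50 uM; 10 min reaction in 50 mM HEPES pH 7.5, 50 mM NaCl, 5 uM MgCl2, 0.05% BSA, 1 mM DTT. Fluorescence read at Ex 485/Em 525 nm.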
BCR signal inh: inhibitors of chronic active B-cell receptor signaling; Potency, µM (titrated, usually from 46.1 µM), actives largely listed as inhibitors; 340,000 compounds, 0.05% hits; ABC-DLBCL IkBa-CBG/CBR reporter, luminescence ratio, 4 h; AID 493014; active means well fitted inhibition curve with a large enough effect in the signal ratio, with a control signal flat, not every such curve was filed as active; inconclusive means small, poorly fitted or top-dose-only effect, or effect the other way, or a change in a side signal; the % refers to the signal ratio
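Cell line TMD8 (human ABC DLBCL), stably expressing tet-inducible CBG68-IkBa fusion and CBR; IMDM/0.5% FBS; cpd up to 46 uM; dox induction, 4 h, 37C/5% CO2; dual luminescence; green/red ratio; MG132 control.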
GCN5L2 inh-2: human KAT2A HAT inhibition, hit confirmation. 140 compounds, 70% hits. GCN5L2 HAT, ThioGlo1 CoA fluorescence, 20 min. Potency, µM, usual class: inhibitors. AID 588347. shares compounds with GCN5L2 inh-1
Of the large screens only hits and unclear results are named; the others gave an inactive call (follow-up assays come after a bar, where shown). Unless noted, the call rests on the fitted dose curve; in most records, active means well fitted curve in the direction sought with a large enough effect; inconclusive means small, poorly fitted or top-dose-only effect, or another doubt; inactive means no such curve, though single readings can be large; an effect the other way counts as inactive or inconclusive.

O=C(C1=NN(c2ccccc2)C2C(=O)N(c3ccccc3Cl)C(=O)C12)c1ccccc1 (centres undefined)	GCN5L2 inh-1 inconclusive | GCN5L2 inh-2 inconclusive
COc1ccc(-c2cn3nc(SCC(=O)Nc4cc(C)cc(C)c4)ccc3n2)cc1	none (no result: USP2a block, uPA surface inh, Eya2 inh, BCR signal inh)
O=C(NCc1ccccc1F)C1CCN(c2nnc(-n3cccc3)s2)CC1	none (no result: USP2a block, uPA surface inh, Eya2 inh, BCR signal inh)
COc1cc(N=c2ssnc2Cl)cc(OC)c1OC	GCN5L2 inh-1 10µM, BCR signal inh inconclusive | GCN5L2 inh-2 3.6
Cc1ccc(N2C(=O)C3C(C(=O)c4ccccc4)=NN(c4ccccc4)C3C2=O)cc1 (centres undefined)	GCN5L2 inh-1 20µM | GCN5L2 inh-2 inconclusive
Cc1ccc(S(=O)(=O)N2[C@@H](c3ccc(Br)cc3)C(C(=O)O)=CC[C@H]2c2ccc(Cl)c(Cl)c2)cc1	GCN5L2 inh-1 28µM | GCN5L2 inh-2 13
COc1ccc(CCn2c(O)cc3nn(-c4nc5ccccc5s4)c(=O)c-3c2C)cc1	USP2a block inconclusive, RGS4 inhibitor inconclusive, GCN5L2 inh-1 25µM | GCN5L2 inh-2 inconclusive
C[n+]1ccccc1/C=C/c1ccc(C#N)cc1	GCN5L2 inh-1 inconclusive | GCN5L2 inh-2 29
O=C(OCCN1C(=O)c2cccc3c(N4CCOCC4)ccc(c23)C1=O)c1cccc(Cl)c1	GCN5L2 inh-1 inconclusive | GCN5L2 inh-2 inconclusive
O=C(OCCN1C(=O)c2cccc3c(N4CCOCC4)ccc(c23)C1=O)c1ccc(Cl)cc1Cl	none
CCOc1ccc(CNC(=O)CCCn2c(=O)c3cccn3c3ccccc32)cc1	none (no result: USP2a block, uPA surface inh, Eya2 inh, BCR signal inh)
O=C(COC(=O)c1c2c(nc3ccccc13)/C(=C/c1ccco1)CC2)NC1CCCC1	USP2a block inconclusive, RGS4 inhibitor inconclusive, GCN5L2 inh-1 13µM | GCN5L2 inh-2 7.3
C[n+]1ccccc1/C=C/c1ccc([N+](=O)[O-])cc1	none
CCOc1ccc(-n2c(C)cc(/C=C3/C(=N)N4C(=NC3=O)SN=C4S(C)(=O)=O)c2C)cc1	RGS4 inhibitor inconclusive, GCN5L2 inh-1 32µM | GCN5L2 inh-2 inconclusive
Cc1ccc([C@H]2C(C(=O)O)=CC[C@@H](c3ccc(Cl)cc3)N2S(=O)(=O)c2ccc(C)cc2)cc1	USP2a block inconclusive, GCN5L2 inh-1 14µM, Eya2 inh inconclusive | GCN5L2 inh-2 inconclusive
O=C(Nc1cccc(S(=O)(=O)NC2=NCCC2)c1)c1cc(-c2ccco2)nc2ccccc12	USP2a block inconclusive, RGS4 inhibitor inconclusive, GCN5L2 inh-1 13µM | GCN5L2 inh-2 inconclusive
Cc1ccc(NC(=O)c2ccco2)c(OCc2cc(=O)n3cc(C)sc3n2)c1	none (no result: USP2a block, uPA surface inh, Eya2 inh, BCR signal inh)
CCn1c2ccccc2c2nc3cc(S(=O)(=O)N4CCOCC4)ccc3nc21	GCN5L2 inh-1 inconclusive | GCN5L2 inh-2 inconclusive
COc1ccc(CN2CCN(c3nc4ccccc4s3)CC2)cc1	none
O=C(O)CCS(=O)(=O)c1cccc2cccnc12	GCN5L2 inh-1 inconclusive
CCOc1ccc(NC(=O)C(C)Sc2nnc3cc(C)c4ccccc4n23)cc1 (centres undefined)	none (no result: USP2a block, uPA surface inh, Eya2 inh, BCR signal inh)
CC(=O)NC(=S)Nc1sc2c(c1C(N)=O)CCC(C)C2 (centres undefined)	GCN5L2 inh-1 20µM, BCR signal inh inconclusive | GCN5L2 inh-2 32
Cc1cc(/C=C2/C(=N)N3C(=NC2=O)SN=C3S(C)(=O)=O)c(C)n1-c1ccc(F)cc1	none
Cc1ccc(S(=O)(=O)N2[C@@H](c3ccc(Cl)cc3)C(C(=O)O)=CC[C@H]2c2ccc(C(C)C)cc2)cc1	USP2a block inconclusive, GCN5L2 inh-1 inconclusive
CC(C)(C)C1CCc2nc(NC(=O)COc3ccc(F)cc3)sc2C1 (centres undefined)	none (no result: USP2a block, uPA surface inh, Eya2 inh, BCR signal inh)
COc1cccc(Nc2ncc3nc(-c4cccs4)c(=O)n(C[C@H]4CCCO4)c3n2)c1	none (no result: USP2a block, RGS4 inhibitor, uPA surface inh, Eya2 inh, BCR signal inh)
Nc1c(C(=O)N2CCCCC2)sc(=S)n1-c1ccccc1	RGS4 inhibitor inconclusive, GCN5L2 inh-1 inconclusive, BCR signal inh inconclusive (no result: uPA surface inh) | GCN5L2 inh-2 inconclusive
